Among the data in PubChem BioAssay (NCI) are growth inhibition values, retold here.

Test [1] in a line: NCI Yeast Anticancer Drug Screen. Data for the rad50 strain (AID 155).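 Note: 0% = growth of vehicle-only cultures of the same strain.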 As to conditions: S. cerevisiae rad50 strain growth inhibition; at 50.0 µM; active compounds read high. The method, boiled down:
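Cells are treated with compound, grown, and their growth is then scored against vehicle-only cultures of the same repair-deficient yeast strain.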

Test [2] in a line: NCI Yeast Anticancer Drug Screen. Data for the mec2-1 strain (AID 157). The note with it: S. cerevisiae mec2-1 strain, at 50.0 µM, active compounds read high. The method, boiled down: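 Test agents were screened against the mec2-1 yeast strain, with defined DNA repair or cell cycle alteration. Growth was scored as inhibition against vehicle-only controls.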
The nature of test [3]: NCI Yeast Anticancer Drug Screen. Data for the sgs1 mgt1 strain (AID 161).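 Note: 0% = growth of cultures given vehicle only.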 As to conditions: S. cerevisiae sgs1 mgt1 strain, at 50.0 µM, active compounds read high. In a few lines: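 Inhibition of yeast growth, normalised to vehicle-treated controls, is reported for a strain bearing genetic alterations in DNA damage repair.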
A short description of test [4]: NCI Yeast Anticancer Drug Screen. Data for the cln2 rad14 strain (AID 165).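 Note: 0% = growth equal to vehicle treated cultures.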 As to conditions: S. cerevisiae cln2 rad14 strain, at 50.0 µM, active compounds read high. In a few lines:
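Growth of compound-exposed yeast (cln2 rad14 genotype) measured and expressed as inhibition relative to vehicle.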

Test [5] is described as follows: NCI Yeast Anticancer Drug Screen. Data for the bub3 strain (AID 167). The note with it: S. cerevisiae bub3 mutant strain, at 50.0 µM, active compounds read high. The method, boiled down: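 Part of a panel of yeast mutants defective in DNA damage repair or cell cycle regulation. Each strain is grown with compound, and inhibition is calculated relative to solvent-treated cultures.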

A short description of test [6]: NCI Yeast Anticancer Drug Screen. Data for the mlh1 rad18 strain (AID 175). As to conditions: S. cerevisiae mlh1 rad18 strain growth inhibition; at 50.0 µM; active compounds read high. The method, boiled down:
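In this whole-cell yeast screen, a strain with altered DNA damage repair is challenged with compound, and its growth is measured against matched vehicle-treated controls.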

The panel holds about 79,000 compounds, 15% with a hit somewhere; the sample as a whole holds those more often. A number with no mark means an inactive call. Active and inactive are the calls of the source. Cut-off read from the data, not from the text of the source: active = growth inhibition above about 70%; inactive = the rest.

Regarding `Cc1c(-c2ccccc2)cc(O)c2nc3ccccc3n12`, the growth inhibition in test [1] was -31.2%; in test [2] it was 6.45%; in test [3], -16.6%; in test [4], 2.45%; in test [5], 11.9%; in test [6] it was -36.9%.

Turning to `COc1cc2c(c(O)c1OC)C(=O)[C@@H]1CCC(=O)N1C2c1ccccc1` (stereo partly drawn), the growth inhibition in test [1] was 19.1%; in test [2] it was 2.7%; in test [3], 19.4%; in test [4], 13.1%; in test [5], 11.3%; in test [6] it was -18.4%.

Regarding `O=C(N/N=C\c1cccnc1)Nc1ccc(N=Nc2ccccc2)cc1`, the growth inhibition is 12% in test [1]; 12.5% in test [2]; -1.9% in test [3]; -9.2% in test [4]; 11.9% in test [5]; 23.1% in test [6].

Regarding `O=C(Nc1ccccc1Cl)c1ccc([N+](=O)[O-])cc1`, the growth inhibition in test [1] is 11.4%; in test [2], 15.4%; in test [3], 18.6%; in test [4] it was 10.3%; in test [5] it was 11.2%; in test [6], 24.6%.

On to `COc1ccc2[nH]c(=O)oc(=O)c2c1`, for which the growth inhibition in test [1] is 1%; in test [2], 1.25%; in test [3] it was -7.5%; in test [4], -33.9%; in test [5], -16.4%; in test [6], -2.8%.

Consider `Cc1ccc2nc(-c3ccc(N=NNc4ccc(-c5nc6ccc(C)c(S(=O)(=O)O)c6s5)cc4)cc3)sc2c1S(=O)(=O)O`, for which the growth inhibition is 23.5% in test [1]; 6.85% in test [2]; -9.7% in test [3]; 18.2% in test [4]; 12.3% in test [5]; 18.6% in test [6].

On to `COc1ccc(C(=O)Nc2ccccc2C#N)cc1`, for which the growth inhibition is -0.15% in test [1]; -4.5% in test [2]; -9.25% in test [3]; -1.25% in test [4]; 1.55% in test [5]; -3.8% in test [6].

Regarding `Cc1ccc(C(C)C)cc1NC=O`, the growth inhibition was -6.55% in test [1]; -13.3% in test [2]; -20.1% in test [3]; 0.05% in test [4]; -2.6% in test [5]; 5.4% in test [6].

Regarding `CN1CCc2nc(N)nc(-c3nc(N)nc4c3CN(C)CC4)c2C1`, the growth inhibition is -3.15% in test [1]; -12.2% in test [2]; -11.4% in test [3]; -17.1% in test [4]; -37.1% in test [5]; -1.8% in test [6].

On to `C1CCN(SN2CCCCC2)CC1`, for which the growth inhibition in test [1] is -4.4%; in test [2] it was -15.7%; in test [3] it was -3.6%; in test [4] it was -13.2%; in test [5], 4.75%; in test [6], 5.7%.

Take `O=C1OC(/C=C/c2ccccc2)=NC/1=C\C=C\c1ccccc1`: the growth inhibition in test [1] was 24.1%; in test [2] it was 14.8%; in test [3], 14.9%; in test [4], 14.2%; in test [5], 6.15%; in test [6] it was -1.65%.

As for `CC1(C)CC(C)(O)N(CCc2ccccc2)C(=S)N1` (stereo not drawn), the growth inhibition in test [1] is -6.55%; in test [2] it was 2.7%; in test [3], 8.8%; in test [4], -17.1%; in test [5], 5.15%; in test [6], 2.45%.

As for `CC(=O)OC1CCC2(C)C(=CCC3C2CCC2(C)C(/C(C)=N/NC(N)=S)=CCC32)C1` (stereo not drawn), the growth inhibition in test [1] was 58.8%; in test [2], 55.4%; in test [3] it was 67.6%; in test [4], 49.6%; in test [5] it was 37.7%; in test [6], 54.1%.

In the case of `CC(=O)CC(=O)CCCCC(=O)O`, the growth inhibition in test [1] was -0.15%; in test [2], -11.1%; in test [3], -6.55%; in test [4], -22.6%; in test [5] it was -5.6%; in test [6], 4.8%.

For the molecule `CCCCCCC#CC(=O)O`, the growth inhibition is 7.8% in test [1]; -3.6% in test [2]; 0.5% in test [3]; 16.1% in test [4]; -4.3% in test [5]; 30.4% in test [6].

`COC(=O)/C(C#N)=C(\C)CC(C)C`: the growth inhibition in test [1] was 13.2%; in test [2] it was -17.4%; in test [3], -20.1%; in test [4] it was -3.65%; in test [5] it was -24.4%; in test [6], -9%.

Take `Clc1cccc(Cl)c1/C=N/N1CCN(/N=C/c2c(Cl)cccc2Cl)CC1`: the growth inhibition in test [1] was 18.9%; in test [2], 10.1%; in test [3], 17.9%; in test [4], 6.45%; in test [5], -4.1%; in test [6], 0.7%.

Turning to `CCN(CC)CCOC(=O)c1ccc(NC(=O)Nc2ccc(Br)cc2)cc1`, the growth inhibition in test [1] is 4.6%; in test [2] it was -4.95%; in test [3], 30.1%; in test [4], 0.25%; in test [5] it was 8.05%; in test [6], 11.2%.

On to `CN1CCCC2[C@@H]3CCC4=C(O)C(=O)CC[C@]4(C)C3CC[C@@]21C` (stereo partly drawn), for which the growth inhibition in test [1] was 9.05%; in test [2], -6.05%; in test [3], -4%; in test [4], 22.1%; in test [5] it was 0.85%; in test [6], 18.4%.

In the case of `NS(=O)(=O)c1ccc(N2C(=O)C(=O)N(c3ccccc3)C2=S)cc1`, the growth inhibition was -15.8% in test [1]; -11.9% in test [2]; -16.2% in test [3]; -39.4% in test [4]; -3.75% in test [5]; -20.5% in test [6].

Consider `O=C(COc1ccc(Cl)cc1Cl)Nc1ccc(N=Nc2ccccc2)cc1`, for which the growth inhibition in test [1] was -0.5%; in test [2] it was 7.55%; in test [3], -1.95%; in test [4] it was -3.65%; in test [5] it was -2.8%; in test [6], 19.9%.

Take `Cc1ccc(C)c(NC(=O)c2ccc([N+](=O)[O-])cc2)c1`: the growth inhibition is -4.55% in test [1]; 17.4% in test [2]; 10% in test [3]; -11.8% in test [4]; 16.4% in test [5]; 23.6% in test [6].

As for `CC(O)c1cc2c(s1)C(=O)c1scc(C(C)O)c1C2=O` (stereo not drawn), the growth inhibition in test [1] is 89.8% (active); in test [2], 93.1% (active); in test [3], 92% (active); in test [4] it was 90.8% (active); in test [5] it was 91.4% (active); in test [6], 90.8% (active).

Consider `OC(CCN1CC2CCC(CC2)C1)(Cc1ccccc1)c1ccc(F)cc1` (stereo not drawn), for which the growth inhibition was -3.8% in test [1]; -7.9% in test [2]; 23.1% in test [3]; -5.15% in test [4]; 22.6% in test [5]; -7.25% in test [6].

`CN(C)c1ncnc2c1ccn2CC(O)CO` (stereo not drawn): the growth inhibition is -2.7% in test [1]; -11.1% in test [2]; -8.55% in test [3]; -54.5% in test [4]; 3.1% in test [5]; -2.85% in test [6].

In the case of `Cc1ccccc1-c1ccccc1`, the growth inhibition was 14.8% in test [1]; 1.3% in test [2]; -17.7% in test [3]; -45.8% in test [4]; -5.8% in test [5]; 17.6% in test [6].

With `OCCc1c[nH]c2ccccc12`, the growth inhibition was -18.7% in test [1]; -16.2% in test [2]; 10.5% in test [3]; -17.3% in test [4]; -1.85% in test [5]; 11.8% in test [6].

Take `NNC1CCN(Cc2ccccc2)CC1`: the growth inhibition in test [1] is 2.5%; in test [2], -16.8%; in test [3], 0.25%; in test [4] it was 22.2%; in test [5], -1.9%; in test [6], 14.2%.

As to `N#Cc1c(-c2ccccc2)[nH]c2ccc(Cl)cc2c1=O`, the growth inhibition in test [1] was 6.6%; in test [2], -30.5%; in test [3], -21.7%; in test [4] it was -7.8%; in test [5] it was -9.75%; in test [6], -28.1%.

As for `N#CCCC1C(=O)CCCC1=O`, the growth inhibition in test [1] was 0.2%; in test [2], 9.2%; in test [3], -0.85%; in test [4], -13.6%; in test [5] it was 6.9%; in test [6], 12.9%.

`C[N+](C)(C)CCOc1cccc(Br)c1`: the growth inhibition in test [1] is 9.8%; in test [2] it was 14.5%; in test [3] it was 21.6%; in test [4] it was 29.8%; in test [5] it was 11.7%; in test [6], 23.9%.

`NC(=O)c1ccccc1N=NNc1ccccc1`: the growth inhibition was 17.5% in test [1]; -4.65% in test [2]; 2.8% in test [3]; -28.5% in test [4]; -25.1% in test [5]; 16.1% in test [6].

As to `CC(C(=O)O)N(C)C(=O)OCc1ccccc1` (stereo not drawn), the growth inhibition in test [1] was -3.95%; in test [2], -21.1%; in test [3] it was 1.55%; in test [4] it was -18.8%; in test [5], -11.8%; in test [6], -4.5%.

`CCN(CC)CCNc1cccc(Cl)c1`: the growth inhibition was 60.1% in test [1]; 9.25% in test [2]; 34.4% in test [3]; 25.2% in test [4]; 29.1% in test [5]; 47.5% in test [6].

Regarding `Cc1cc2oc3c(c2c(=O)[nH]1)C(=O)c1ccccc1C3=O`, the growth inhibition in test [1] was -6.55%; in test [2] it was -1.3%; in test [3], -8%; in test [4], -17.4%; in test [5], -21.8%; in test [6], -5.85%.

With `COc1ccc(-n2c(C)nc3c(cnn3CN3CCCCC3)c2=O)cc1`, the growth inhibition was 4% in test [1]; -0.95% in test [2]; -1.25% in test [3]; -4.05% in test [4]; 8.75% in test [5]; 13.5% in test [6].

Take `C=CCNC(=O)C1C2C=CC(C2)C1C(=O)NCC=C` (stereo not drawn): the growth inhibition in test [1] is 4.95%; in test [2], -4.8%; in test [3], -21.9%; in test [4], -4.85%; in test [5], -7.95%; in test [6], 24.8%.

As to `COC(NC(N)=O)C(=O)O` (stereo not drawn), the growth inhibition in test [1] is 6.9%; in test [2], 12.3%; in test [3] it was -1.25%; in test [4] it was -0.9%; in test [5] it was 11.9%; in test [6], 13.7%.
